SMARCA2 act: SMARCA2 function activation, primary screen; MG213 cells, MMTV-luciferase reporter, dexamethasone, overnight; activation, % at 9.1 µM; hit rate 1% among 370,000; in the data active = activation above about 7.8%;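 note: 0% = vehicle wells and 100% = reference activator wells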
hgDAF12 agonist: hgDAF-12 agonism, primary luciferase screen; activation, % at 6.8 µM; HEK293 GAL4-hgDAF12 UAS-luciferase reporter, agonist luminescence; normalized to butyrate control; hit rate 1.8% among 370,000; AID 687014;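 active = activation above a cutoff set at the mean of all screened compounds plus 3 SD, cut at about 10% in these data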;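 note: 0% = DMSO wells and 100% = sodium butyrate wells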
DAX1 inh-1: NR0B1 (DAX1) inhibition | HEK293 Gal4-DAX1 luciferase reporter, luminescence | inhibition, % at 6.75 µM | hit rate 0.99% among 340,000 | P51843;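 active = inhibition above the mean over all tested compounds plus 3 SD, cut at about 4.2% in these data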;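 note: 0% = DAX1-transfected cells with DMSO and 100% = empty-vector control cells with DMSO; inhibition shows as a rise in luminescence from relieved DAX1 repression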
Target sequence (P51843 207-470 limits assumed): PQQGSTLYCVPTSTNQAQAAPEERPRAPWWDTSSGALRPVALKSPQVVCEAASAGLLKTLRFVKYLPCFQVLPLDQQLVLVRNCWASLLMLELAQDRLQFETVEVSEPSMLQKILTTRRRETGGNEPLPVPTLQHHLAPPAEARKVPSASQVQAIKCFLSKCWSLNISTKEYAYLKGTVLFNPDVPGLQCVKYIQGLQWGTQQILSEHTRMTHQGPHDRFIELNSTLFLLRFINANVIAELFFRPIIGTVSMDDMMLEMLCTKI
ssDAF-12 act: S. stercoralis DAF-12 activation, primary screen. AID 652126. HEK293 ssDAF-12/GRIP1 lit1-tk-luc reporter, luminescence; % of 3 µM dafachronic acid response. hit rate 1% among 370,000. activation, % at 6.8 µM;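 active = activation above the mean over all tested compounds plus 3 SD, cut at about 0.9% in these data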;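 note: 0% = DMSO-only wells and 100% = 3 µM delta7-dafachronic acid wells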
hcDAF-12 act: activates DAF-12 receptor from parasite H. contortus | HEK293 hcDAF-12 lit1-tk-luc reporter, luminescence; 0% DMSO, 100% Δ7-dafachronic acid | activation, % at 6.8 µM | hit rate 1.4% among 370,000 | AID 652067;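 active = activation above the mean of all tested compounds plus 3 SD, cut at about 5.5% in these data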;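 note: 100% = response to 3 µM Δ7-dafachronic acid high control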
DAX1 inh-2: inhibitors of DAX1 repression of SF-1 activated StAR promoter; hit rate 1.1% among 370,000; inhibition, % at 6.8 µM; HEK293T StAR-luciferase reporter, SF-1/DAX-1 repression relief; AID 652010;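 active = inhibition above the mean over all tested compounds plus 3 SD, cut at about 3.6% in these data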;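 note: 0% = DAX-1 cells with DMSO and 100% = cells lacking DAX-1 with DMSO; higher inhibition means more luminescence from relief of DAX-1 repression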
Starred values were filed as active, the others as inactive; . = not tested or not shown. Sampled rows, rich in hits. Any-hit rate of the full collection: about 4.8%.

SMILES | SMARCA2 act | hgDAF12 agonist | DAX1 inh-1 | ssDAF-12 act | hcDAF-12 act | DAX1 inh-2
C=C1C(=O)[C@]23C[C@H]1CC[C@H]2[C@]1(C)[C@@H](OC(C)=O)CC[C@@](C)(C(=O)O)[C@H]1C[C@@H]3OC(C)=O | 7.9* | 3 | . | -1 | 0 | 2
CCNC(=S)Nc1ccc(NC(=O)c2ccccc2O)cc1 | -1 | 0 | -2 | 1.6* | 2 | 0
O=C(CCc1ccccc1)Nc1ccccc1F | -2 | 12* | 2 | 0 | 2 | 3.7*
CSCCCNC(=O)c1oc(=O)c2ccccc2c1-c1ccc(C)cc1 | -1 | 3 | . | -1 | -1 | -2
Cc1ccc(NC(=O)c2ccc([N+](=O)[O-])o2)c(C)c1 | 7 | -4 | -1 | -2 | -1 | -3
Cc1ccc(S(=O)(=O)N(C)c2ccc(C(=O)NCC(c3ccco3)N(C)C)cc2)cc1 (stereo not drawn) | -2 | -1 | 0 | -1 | -1 | -1
NC(=S)NN=C(c1ccc(F)cc1)C1CC1 | -1 | 0 | -1 | -1 | 2 | -2
CC1(C(=O)O)CCCN1C(=O)c1cc2ccccc2s1 (stereo not drawn) | -2 | 2 | . | -1 | -1 | 1
COCCOC(=O)C1=C(C)NC(C)=C(C(=O)OCCOC)C1/C=C/c1ccccc1OC | -1 | -5 | 1 | -2 | -1 | 0
COc1ccccc1NC(=O)COc1ccc(Br)cc1CNCCCN1CCOCC1 | 2 | 0 | 0 | -1 | 1 | 1
C/C(=N\NC(=O)c1ccc(F)cc1)c1ccc(NC(=O)Cc2ccccc2)cc1 | 5 | 7 | 1 | -1 | 3 | 4.1*
S=C(NN=C(C1CC1)C1CC1)Nc1ccccc1 | 1 | 10 | 6.8* | -1 | -1 | 1
NS(=O)(=O)c1ccc(CNC(=O)Cc2ccccc2[N+](=O)[O-])cc1 | 0 | 4 | 1 | 0 | 5.6* | 0
Cc1ccc(-c2c(NC(=O)c3ccc(F)cc3)nc3ncccn23)cc1 | -2 | 1 | . | -1 | -1 | 0
O=C(Nc1ccc(S(=O)(=O)N2CCCC2)cc1)c1cccc(OC(F)F)c1 | -2 | -4 | -1 | -1 | -3 | -3
CCOc1ccc2nc(SCC(=O)N(C)C3CCS(=O)(=O)C3)[nH]c2c1 (stereo not drawn) | -5 | 1 | 0 | 0 | -1 | 1
Cc1nc(CS(=O)(=O)c2ccc(Cl)cc2)cc(Sc2ccccc2Cl)n1 | 2 | 4 | 0 | -2 | -2 | -1
CN(C)CC(O)c1ccc(C=Cc2ccc(Cl)cc2)cc1 (stereo not drawn) | 7 | 12* | 6.4* | -1 | 5 | 3
COC(=O)[C@]12C[C@H](CC(=O)NCc3cccs3)C(=O)N(Cc3ccccc3)C1=C[C@H](COCc1ccccc1)O[C@@H]2C | -3 | 11* | . | -1 | -2 | -1
COc1cccc(-n2c([S-])c(C(=O)Nc3ccc(S(=O)(=O)N4CCOCC4)cc3)[n+]3cc(C(N)=O)ccc23)c1 | 0 | 10 | 4.2* | 0 | 1 | 1
Cc1nc2nc(SCC(=O)NCCCN3CCCC3)nn2c(C)c1Cc1ccccc1Cl | -2 | -1 | 0 | -1 | 1 | 1
CC(=O)Nc1sc2c(c1-c1nc3ccccc3s1)CCOC2 | . | 4 | . | -2 | -1 | .
O=C(/C=C1\OCc2cc(OCc3ccccc3)ccc21)OCc1ccccc1 | 0 | 4 | . | -1 | 0 | 1
Cc1cc(C)n(-c2cccc(Cl)c2C#N)n1 | 0 | -1 | -1 | -2 | -1 | 1
CCCCOc1ccc(S(=O)(=O)NC(=O)C2(C)CCN2C(=O)c2c(C)noc2C)cc1 (stereo not drawn) | -2 | -2 | . | -1 | -1 | 0
SMILES | SMARCA2 act | hgDAF12 agonist | DAX1 inh-1 | ssDAF-12 act | hcDAF-12 act | DAX1 inh-2
FC(F)Oc1ccccc1/C=N/n1cnc2ccccc21 | 4 | 11* | 0 | -1 | 3 | 0
S=C(Nc1ccc2c(c1)OCO2)NC1CCN(Cc2ccccc2)CC1 | -3 | 0 | 4.7* | -2 | 1 | -1
CCOc1ccc(/C=N/Nc2nc(C)cs2)c(O)c1 | 0 | 1 | 4.5* | 1 | 5 | 0
Cc1cccc(NC(=S)NNC(=O)c2cc3c(s2)CCC(C)C3)c1C (stereo not drawn) | -3 | -3 | 0 | 20* | -1 | 0
c1ccc(-c2nc(NCc3cccnc3)c3oc4ccccc4c3n2)cc1 | -2 | 8 | -2 | 0 | 6.3* | -1
CCOC(=O)CSc1nc(Cc2ccccc2)nc2ccccc12 | 2 | -1 | 4.3* | -1 | -3 | 0
O=C1C(c2c(O)[nH]c3ccccc23)=Nc2ccccc21 | 7 | 4 | 1 | 1.3* | 5 | 0
O=C(Nc1ccc(F)cc1)C(c1ccncc1)N1CCN(C(=O)c2ccco2)CC1 (stereo not drawn) | 8 | 2 | . | 0 | -1 | 1
COc1ccc(NC(=O)Nc2ccc(Br)c(C)c2)cc1 | -2 | 2 | 4.9* | -2 | -1 | 1
O=C(Nc1nc2c(s1)CCCC2)Oc1ccccc1 | 3 | 1 | 1 | -1 | 0 | 0
CC(=O)N1N=C(c2cccc(NS(C)(=O)=O)c2)CC1c1cccs1 (stereo not drawn) | 7.9* | -4 | 0 | -1 | -1 | 0
COc1ccc(NC(=O)Nc2cc(C)ccc2F)cc1 | 3 | 10 | 1 | 0 | 2 | 3.9*
O=C(COC(=O)COc1ccccc1[N+](=O)[O-])Nc1ccc(S(=O)(=O)N2CCCCC2)cc1 | -4 | 2 | 0 | 1.2* | 2 | 0
CCn1cc(C(=O)N2CCN(c3ccc(F)cc3)CC2)c2cc(OC)c(OC)cc2c1=O | 0 | 2 | -1 | -1 | 0 | 0
COc1ccc(NC(=O)COC(=O)CC2CCCC2)cc1 | -3 | 3 | 0 | 1.2* | -1 | -1
COc1ccc2nc(/C(C#N)=C\c3ccc(Oc4ccc([N+](=O)[O-])cn4)cc3)[nH]c2c1 | 12* | 2 | -3 | -2 | 2 | 0
O=C(Nc1ccccc1)N1CCC(c2ccccc2)C1 (stereo not drawn) | 7.8* | 8 | 1 | 0 | 1 | 1
Cc1ccc(NC(=O)N2CCCC(c3ccccc3)C2)cc1 (stereo not drawn) | 2 | 1 | 0 | -1 | -2 | 0
CCCn1c(SCC(=O)c2c(N)n(C3CC3)c(=O)[nH]c2=O)nnc1-c1ccncc1 | -1 | -1 | 1 | -1 | 0 | 1
CCC(CC)NC(=O)Cc1ccccc1[N+](=O)[O-] | 0 | 2 | 1 | 0 | 5.6* | 1
CC(C)=NNc1nc(-c2ccc(N3C(=O)CCC3=O)cc2)cs1 | -3 | -2 | -4 | -1 | -3 | 0
Cc1cccc(NC(=O)C2CCCN2C(=O)OCc2ccccc2)c1 (stereo not drawn) | 0 | 4 | 0 | -1 | -1 | -1
O=[N+]([O-])c1cccc(/C=C/c2ccncc2)c1 | -1 | 3 | 2 | -1 | -1 | -1
